Several values for one entry are separate records, joined by “and”; a condition that tells them apart may be missing. Equal entries are not always repeated. Inconclusive results are not listed. Entries that show only a call come without a potency. Activity calls are given as the source filed them. Unless noted, the call rests on the fitted dose curve; in most records, active means well fitted curve in the direction sought with a large enough effect in the repeat runs; inconclusive means weak or mixed curves; inactive means no such curve, though single readings can be large; an effect the other way counts as inactive or inconclusive.
Assays:
[1] = qHTS assay to identify small molecule antagonists of the estrogen related receptor (ERR) signaling pathway from Tox21 library - cell viability counter screen (AID 1224834); further: nearly all actives have a fitted effect of over 30% in size; further: potency means the concentration at half of the fitted maximal effect
Method in brief: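 In this quantitative HTS format, ERR cells receive compounds in DMSO and are incubated for 17.5 h at 37 C. Live-cell protease activity is then detected with CellTiter-Fluor.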

[2] = target: Luciferin 4-monooxygenase (Photinus pyralis) (UniProt P08659); experiment: qHTS assay to identify small molecule inhibitors of firefly luciferase (AID 1224835); further: nearly all actives have a fitted effect of over 25% in size; further: potency means the concentration at half of the fitted maximal effect
Luciferin 4-monooxygenase (Photinus pyralis), sequence (P08659 whole entry, looked up): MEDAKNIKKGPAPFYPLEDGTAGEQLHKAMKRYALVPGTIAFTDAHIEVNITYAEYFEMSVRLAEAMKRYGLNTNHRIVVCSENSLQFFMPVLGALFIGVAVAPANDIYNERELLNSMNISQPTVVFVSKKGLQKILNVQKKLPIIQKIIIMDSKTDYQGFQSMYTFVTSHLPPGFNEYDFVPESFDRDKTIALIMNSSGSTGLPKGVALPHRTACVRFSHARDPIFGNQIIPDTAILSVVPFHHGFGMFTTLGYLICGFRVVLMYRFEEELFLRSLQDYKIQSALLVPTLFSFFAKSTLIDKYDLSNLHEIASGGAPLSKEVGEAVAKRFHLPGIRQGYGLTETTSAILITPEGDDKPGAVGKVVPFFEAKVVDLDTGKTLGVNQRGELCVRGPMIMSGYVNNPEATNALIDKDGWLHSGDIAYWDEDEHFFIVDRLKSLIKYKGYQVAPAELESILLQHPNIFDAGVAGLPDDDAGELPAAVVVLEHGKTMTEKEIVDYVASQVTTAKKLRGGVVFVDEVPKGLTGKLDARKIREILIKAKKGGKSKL
Method in brief: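 Biochemical qHTS: compounds run as interplate titrations against purified firefly enzyme, with D-luciferin and ATP each at its KM concentration. Light output recorded by CCD imaging.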

[3] = qHTS assay to identify small molecule agonists of the constitutive androstane receptor (CAR) signaling pathway - cell viability counter screen (AID 1224836); further: nearly all actives have a fitted effect of over 45% in size; further: potency means the concentration at half of the fitted maximal effect
Method in brief: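 Cell viability multiplexed with the CAR agonist screen: CellTiter-Fluor fluorescence after 23 hr at 37 C. HepG2-CYP2B6-hCAR cells got compounds at 15 concentrations with PK11195 at 0.75 uM final.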

[4] = qHTS assay to identify small molecule antagonists of the constitutive androstane receptor (CAR) signaling pathway - cell viability counter screen (AID 1224837); further: nearly all actives have a fitted effect of over 45% in size; further: potency means the concentration at half of the fitted maximal effect
Method in brief: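 In quantitative HTS format, compounds at 15 concentrations were applied to HepG2 cells double-transfected with hCAR and CYP2B6-2.2kb under 50 nM CITCO stimulation; live-cell protease activity was read after 23 hr via CellTiter-Fluor.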

[5] = target: Nuclear receptor subfamily 1 group I member 3 (Homo sapiens) (UniProt Q14994); experiment: qHTS assay to identify small molecule antagonists of the constitutive androstane receptor (CAR) signaling pathway (AID 1224838); further: nearly all actives have a fitted effect of over 40% in size; further: potency means the concentration at half of the fitted maximal effect
Nuclear receptor subfamily 1 group I member 3 (Homo sapiens), sequence (Q14994 whole entry, looked up): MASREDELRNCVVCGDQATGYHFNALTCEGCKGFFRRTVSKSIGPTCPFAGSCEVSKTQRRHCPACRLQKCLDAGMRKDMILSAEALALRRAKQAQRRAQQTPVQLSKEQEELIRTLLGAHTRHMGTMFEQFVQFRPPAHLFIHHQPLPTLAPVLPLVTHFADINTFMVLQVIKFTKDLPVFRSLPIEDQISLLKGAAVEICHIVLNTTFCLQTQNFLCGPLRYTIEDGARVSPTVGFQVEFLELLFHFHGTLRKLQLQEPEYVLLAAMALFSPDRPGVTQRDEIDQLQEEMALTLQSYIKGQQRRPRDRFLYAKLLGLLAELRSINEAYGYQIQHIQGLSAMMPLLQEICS
Method in brief: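 CITCO-stimulated (50 nM final) HepG2 cells stably transfected with hCAR and CYP2B6-2.2kb luciferase were exposed to compounds at 15 concentrations for 24 h at 37 C/5% CO2. A luciferase reagent was added and luminescence recorded after 30 min.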

[6] = target: Nuclear receptor subfamily 1 group I member 3 (Homo sapiens) (UniProt Q14994); experiment: qHTS assay to identify small molecule agonists of the constitutive androstane receptor (CAR) signaling pathway (AID 1224839); further: nearly all actives have a fitted effect of over 15% in size; further: potency means the concentration at half of the fitted maximal effect
Method in brief: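 Luminescent ONE-Glo read-out after 24 hr, 37 C exposure of double-stable HepG2-CYP2B6-hCAR reporter cells to a 15-point compound series, in the presence of 0.75 uM PK11195 (final).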

[7] = qHTS assay to identify small molecule antagonists of the estrogen related receptor signaling pathway with the pleiotropic PPARgamma coactivator (PGC) from Tox21 10K library - cell viability counter screen (AID 1224840; active means well fitted cell-killing curve with a large enough effect in the repeat runs, not every such curve was filed as active; further: nearly all actives have a fitted effect of over 40% in size; further: potency means the concentration at half of the fitted maximal effect)
Method in brief: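 Viability counter screen, PGC/ERR cells: 17.5 h compound exposure at 37 C, CellTiter-Fluor fluorescence endpoint.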

[8] = qHTS assay to identify small molecule agonists of the estrogen related receptor signaling pathway with the pleiotropic PPARgamma coactivator (PGC) from Tox21 10K library (AID 1224842); further: nearly all actives have a fitted effect of over 15% in size
Method in brief: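 PGC/ERR reporter cell line, 2,000 cells per well, incubated 6 h at 37 C before 23 nL compound in DMSO was added. After 18 h at 37 C, One-Glo luminescence read following 30 min at room temperature.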

[9] = qHTS assay to identify small molecule antagonists of the estrogen related receptor signaling pathway with the pleiotropic PPARgamma coactivator (PGC) from Tox21 10K library (AID 1224841; call rule not given here; further: actives are mostly falling curves and most rising ones were filed inactive; nearly all actives have a fitted effect of over 50% in size; further: potency means the concentration at half of the fitted maximal effect)
Method in brief: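 In the PGC/ERR line, DMSO solutions of test chemicals are pin-delivered to 2,000 cells/well six hours after dispensing. Following eighteen hours' incubation, One-Glo reagent is added and luminescence recorded.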

[10] = target: Thyrotropin receptor (Homo sapiens) (UniProt P16473); experiment: qHTS assay to identify small molecule agonists of the thyroid stimulating hormone receptor (TSHR) signaling pathway (AID 1224843; calls by dose curve; further: nearly all actives have a fitted effect of over 45% in size; further: potency means the concentration at half of the fitted maximal effect)
Thyrotropin receptor (Homo sapiens), sequence (P16473 whole entry, looked up): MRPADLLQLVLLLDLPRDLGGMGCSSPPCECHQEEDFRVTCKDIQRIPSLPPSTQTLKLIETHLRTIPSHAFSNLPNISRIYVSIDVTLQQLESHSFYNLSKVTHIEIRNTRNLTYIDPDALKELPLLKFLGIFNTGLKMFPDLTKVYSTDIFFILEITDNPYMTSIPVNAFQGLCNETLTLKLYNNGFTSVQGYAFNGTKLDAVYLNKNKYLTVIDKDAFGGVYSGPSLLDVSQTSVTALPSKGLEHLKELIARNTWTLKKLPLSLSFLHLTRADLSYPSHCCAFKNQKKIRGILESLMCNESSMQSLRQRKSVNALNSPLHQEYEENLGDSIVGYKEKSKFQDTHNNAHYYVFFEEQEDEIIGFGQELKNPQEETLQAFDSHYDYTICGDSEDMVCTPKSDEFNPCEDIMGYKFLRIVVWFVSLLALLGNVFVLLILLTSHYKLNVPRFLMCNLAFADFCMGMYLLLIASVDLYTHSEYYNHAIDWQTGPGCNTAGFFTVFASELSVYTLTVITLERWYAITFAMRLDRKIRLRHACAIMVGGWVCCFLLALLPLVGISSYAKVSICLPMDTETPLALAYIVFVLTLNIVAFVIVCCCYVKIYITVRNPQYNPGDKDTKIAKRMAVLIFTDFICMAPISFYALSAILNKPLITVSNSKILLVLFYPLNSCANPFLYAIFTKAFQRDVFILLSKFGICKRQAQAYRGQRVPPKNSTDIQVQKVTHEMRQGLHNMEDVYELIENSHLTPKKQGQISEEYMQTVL
Method in brief: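 HEK293/TSHR, 800 cells/well; cpd 30 min RT; add cAMP-d2 + anti-cAMP-cryptate, 1 h RT; fluorescence read on plate reader. 15-pt titration, n=3.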

Compound | Potency [1] | Potency [2] | Potency [3] | Potency [4] | Potency [5] | Potency [6] | Potency [7] | Potency [8] | Potency [9] | Potency [10]
CCOP(=S)(OCC)Oc1cc(C)nc(N(CC)CC)n1 | inactive | inactive | inactive | inactive | inactive | 19.3 µM (active) | inactive | inactive | – | –
CC(Cc1ccc(OCC(=O)O)cc1)NCC(O)c1csc(C(F)(F)F)n1 (stereo not given) | inactive | inactive | inactive | inactive | inactive | inactive | inactive | inactive | inactive | inactive
Cc1ccccc1OP(=O)(Oc1ccccc1C)Oc1ccccc1C | inactive | inactive | inactive | inactive | inactive | 21.8 µM (active) | inactive | inactive | inactive | –
CC1(C)C(C=C(Cl)Cl)C1C(=O)OC(C#N)c1ccc(F)c(Oc2ccccc2)c1 (stereo not given) | inactive | inactive | inactive | inactive | inactive | inactive | inactive | inactive | inactive | –
O=c1c2ccccc2c(=O)c2c1cc(Cl)c1[nH]c3c([nH]c12)c(Cl)cc1c(=O)c2ccccc2c(=O)c13 | inactive | 56.4 µM (active) | inactive | inactive | inactive | inactive | inactive | inactive | – | inactive
O=C(NC(=O)c1ccccc1Cl)Nc1ccc(OC(F)(F)F)cc1 | inactive | inactive | inactive | inactive | inactive | inactive | inactive | – | – | inactive
C[C@@H]1CC2=CC(=O)CC[C@@H]2[C@H]2CC[C@@]3(C)[C@@H](CC[C@]3(C)O)[C@@H]21 | inactive | inactive | inactive | inactive | inactive | inactive | inactive | inactive | – | inactive
CC(C)N(C(=O)CCl)c1ccccc1 | 21.7 µM (active) | inactive | 68.6 µM (active) and 61.1 µM (active) | 54.5 µM (active) and 48.6 µM (active) | 54.5 µM (active) and 38.6 µM (active) | inactive | 30.6 µM (active) | inactive | 9.69 µM (active) and 6.11 µM (active) | inactive
CCCCON=O | inactive | inactive | inactive | inactive | inactive | inactive | inactive | inactive | 49.8 µM (active) | inactive
C[C@]12C/C(=C/O)C(=O)C[C@@H]1CC[C@@H]1[C@@H]2CC[C@@]2(C)[C@H]1CC[C@]2(C)O | 55 µM (active) | inactive | inactive | inactive | inactive | inactive | inactive | inactive | 43.7 µM (active) and 26.6 µM (active) | inactive
CNC(=O)CSP(=O)(OC)OC | inactive | inactive | inactive | inactive | inactive | inactive | inactive | – | – | –
CC(Cc1ccc2c(c1)OCO2)NO (stereo not given) | inactive | inactive | inactive | inactive | inactive | inactive | inactive | inactive | inactive | inactive
O=[N+]([O-])c1ccc(Cl)c(Cl)c1Cl | inactive | inactive | inactive | inactive | inactive | inactive | inactive | inactive | inactive | inactive
Cc1ccn2nc(S(=O)(=O)Nc3c(F)cccc3F)nc2n1 | inactive | inactive | inactive | inactive | inactive | inactive | inactive | inactive | inactive | inactive
c1csc(-c2ccc(-c3cccs3)s2)c1 | inactive | 2.52 µM (active) | inactive | inactive | inactive | 13.7 µM (active) | inactive | – | – | –
O=Cc1ccccc1 | inactive | inactive | inactive | inactive | inactive | inactive | inactive | inactive | inactive | –
O=[N+]([O-])C(Br)Br | inactive | 28.3 µM (active) | inactive | inactive | inactive | inactive | inactive | inactive | inactive | inactive
O=[N+]([O-])c1ccccc1-c1ccccc1 | inactive | inactive | inactive | inactive | inactive | inactive | inactive | inactive | inactive | inactive
CC(O)C(=O)[O][Hg][c]1ccccc1 (stereo not given) | 4.33 µM (active) | 3.99 µM (active) | 4.86 µM (active) | 4.86 µM (active) | 4.33 µM (active) | inactive | 3.06 µM (active) | inactive | 4.86 µM (active) | –
CN(C)c1ccc(N)cc1 | 23.7 µM (active) | 1.74 µM (active) | 59.6 µM (active) | 53.2 µM (active) | inactive | 9.45 µM (active) | 26.6 µM (active) | – | – | –
CC(C)Br | inactive | inactive | inactive | inactive | inactive | inactive | inactive | – | – | –
ClCBr | inactive | inactive | inactive | inactive | inactive | inactive | inactive | inactive | inactive | –

Compound | Potency [1] | Potency [2] | Potency [3] | Potency [4] | Potency [5] | Potency [6] | Potency [7] | Potency [8] | Potency [9] | Potency [10]
Clc1ccc(C2(Cn3cncn3)OCCO2)c(Cl)c1 | inactive | inactive | inactive | inactive | inactive | inactive | inactive | inactive | inactive | inactive
c1ccc2nc(N3CCNCC3)ccc2c1 | inactive | inactive | inactive | inactive | inactive | inactive | inactive | – | – | –
CNC(=O)/C=C(\C)OP(=O)(OC)OC | inactive | inactive | inactive | inactive | inactive | inactive | inactive | inactive | inactive | inactive
CN/C(=N\[N+](=O)[O-])NCc1cnc(Cl)s1 | inactive | inactive | inactive | inactive | inactive | inactive | inactive | – | – | –
O=C1C2(Cl)C3(Cl)C4(Cl)C(Cl)(Cl)C5(Cl)C3(Cl)C1(Cl)C5(Cl)C24Cl (stereo not given) | 53.6 µM (active) and 58.5 µM (active) | inactive | 60.1 µM (active) | 60.1 µM (active) | 23.9 µM (active) and 52.2 µM (active) | inactive | 47.8 µM (active) and 58.5 µM (active) | inactive | 53.6 µM (active) | –
C=C(C)C(=O)[O][Sn]([CH2]CCC)([CH2]CCC)[CH2]CCC | 1.72 µM (active) | 35.6 µM (active) | 0.77 µM (active) | 0.864 µM (active) | 0.273 µM (active) | inactive | 0.864 µM (active) | inactive | – | 0.486 µM (active)
COc1ccc2c(c1OC)C(=O)O[C@@H]2[C@H]1c2cc3c(cc2CCN1C)OCO3 | 9.59 µM (active) | inactive | 7.62 µM (active) | 7.62 µM (active) | inactive | inactive | – | – | – | –
O=c1[nH]c2cc(Cl)ccc2n1C1CCNCC1 | inactive | inactive | inactive | inactive | inactive | inactive | inactive | inactive | inactive | inactive
Oc1ccc(Cl)c(Cl)c1 | inactive | inactive | inactive | inactive | inactive | inactive | inactive | inactive | inactive | –
N#CC(C#N)=NNc1cccc(Cl)c1 | 9.69 µM (active) | 35.6 µM (active) | 6.11 µM (active) | 6.86 µM (active) | 2.43 µM (active) | inactive | 7.7 µM (active) | inactive | 0.969 µM (active) | inactive
Cc1ccc([N+](=O)[O-])[c]2c1[O][Hg]2 | 5.31 µM (active) | 17.4 µM (active) | 9.44 µM (active) | 6.68 µM (active) | 9.44 µM (active) | inactive | 5.96 µM (active) | – | – | –
[Cl][Hg][c]1ccccc1 | 3.44 µM (active) | 6.33 µM (active) | 6.86 µM (active) | 4.33 µM (active) | 3.86 µM (active) | inactive | 2.43 µM (active) | – | – | –
Cc1cc2c3c(c1)C(c1ccccc1)=N[C@@H](NC(=O)c1ccncc1)C(=O)N3CC2 | inactive | inactive | inactive | inactive | inactive | inactive | inactive | inactive | inactive | inactive
CCC(OC(C)=O)C(CC(C)NC)(c1ccccc1)c1ccccc1 (stereo not given) | 69.2 µM (active) | inactive | 69.2 µM (active) | 69.2 µM (active) | 69.2 µM (active) | inactive | 69.2 µM (active) | inactive | inactive | inactive
CCN1CCC2(CC1)COc1cc3c(cc12)N(C(=O)c1ccc(-c2ccc(-c4nnc(C)o4)cc2C)cc1)CC3 | 17.8 µM (active) | inactive | 44.8 µM (active) | 50.2 µM (active) | 44.8 µM (active) | inactive | 17.8 µM (active) | inactive | 7.96 µM (active) | –
CN=C=O | inactive | inactive | inactive | inactive | inactive | inactive | inactive | inactive | inactive | –
CN(C)C(=S)SSC(=S)N(C)C | 339 nM (active) and 433 nM (active) and 473 nM (active) | 2.21 µM (active) and 1.26 µM (active) and 1.55 µM (active) | 339 nM (active) and 486 nM (active) and 531 nM (active) | 269 nM (active) and 344 nM (active) and 422 nM (active) | 191 nM (active) and 386 nM (active) and 473 nM (active) | inactive | 214 nM (active) and 243 nM (active) and 266 nM (active) | – | – | –
C=CCBr | inactive | inactive | inactive | inactive | inactive | inactive | inactive | – | – | inactive
BrCCCBr | inactive | inactive | inactive | inactive | – | inactive | inactive | – | – | –
Fc1ccc(C(OCCN2CCN(CCCc3ccccc3)CC2)c2ccc(F)cc2)cc1 | 26.6 µM (active) | inactive | 21.1 µM (active) | 21.1 µM (active) | – | inactive | 26.6 µM (active) | inactive | 11.9 µM (active) | inactive
O=C(CCCCl)c1ccc(F)cc1 | inactive | 15.5 µM (active) | inactive | inactive | inactive | – | inactive | inactive | inactive | inactive

— PubChem BioAssay (Tox21)
